Experimental data from PubChem BioAssay (EPA / NIEHS).
Records with an inconclusive call do not appear. Some compounds were tested as several samples or in several runs, with calls that do not always agree. The source made the active and inactive calls. How the source made its calls, unless noted: active means hit-call score of the fitted dose curve at least 0.9, where 1 is the maximum; inactive means score below 0.9.

Assays:
[1] = target: Transcription factor Sp1 (Homo sapiens) (UniProt P08047); assay: ATG_Sp1_CIS: Attagene CIS-FACTORIAL HepG2 Assay for human Specificity Protein 1 (Sp1) (AID 2282961); conditions: HepG2 Sp1 cis-reporter transcription, actives raise or lower the signal
Sequence of Transcription factor Sp1 (Homo sapiens) (P08047 whole entry, looked up, the tested form may be a part): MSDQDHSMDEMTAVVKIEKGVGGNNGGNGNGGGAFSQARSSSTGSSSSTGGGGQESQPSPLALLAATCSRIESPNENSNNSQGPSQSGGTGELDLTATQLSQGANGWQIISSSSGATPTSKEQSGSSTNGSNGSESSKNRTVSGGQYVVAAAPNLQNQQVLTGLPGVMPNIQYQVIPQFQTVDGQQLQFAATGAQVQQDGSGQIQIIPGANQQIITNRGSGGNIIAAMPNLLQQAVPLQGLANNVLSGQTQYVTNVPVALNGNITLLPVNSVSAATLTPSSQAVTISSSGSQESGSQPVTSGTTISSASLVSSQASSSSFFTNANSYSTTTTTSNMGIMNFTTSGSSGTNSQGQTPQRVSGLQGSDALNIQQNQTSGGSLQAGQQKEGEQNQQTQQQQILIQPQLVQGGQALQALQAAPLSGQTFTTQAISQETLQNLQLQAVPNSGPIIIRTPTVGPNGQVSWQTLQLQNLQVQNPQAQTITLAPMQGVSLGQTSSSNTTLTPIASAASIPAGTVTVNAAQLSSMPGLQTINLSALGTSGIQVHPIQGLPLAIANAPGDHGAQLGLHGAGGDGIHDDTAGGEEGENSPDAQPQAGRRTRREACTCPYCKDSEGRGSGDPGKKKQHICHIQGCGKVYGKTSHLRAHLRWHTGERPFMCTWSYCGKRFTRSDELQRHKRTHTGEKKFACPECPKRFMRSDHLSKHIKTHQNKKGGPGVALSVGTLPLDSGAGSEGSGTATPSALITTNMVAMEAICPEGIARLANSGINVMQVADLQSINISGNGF
Outline: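 Liver-derived HepG2 cells, cis-element reporter library, 24 h treatment; RNA isolated, cDNA amplified with reporter-specific primers, FAM-labeled fragments sized on capillary analyzer. DMSO baseline, bidirectional curve fit.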

[2] = ATG_SREBP_CIS: Attagene CIS-FACTORIAL HepG2 Assay for human Sterol Regulatory Element Binding (SREBP) (AID 2282962); conditions: HepG2 Attagene cis-factorial SREBP reporter, mRNA; actives raise or lower the signal
Outline: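 Readout: fluorescent reporter-transcript peaks resolved by capillary electrophoresis after RT-PCR. Cells were human HepG2 carrying transfected cis-promoter reporter constructs, dosed for 24 h. Gain or loss of signal was fitted against DMSO controls.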

[3] = target: Signal transducer and activator of transcription 3 (Homo sapiens) (UniProt P40763); assay: ATG_STAT3_CIS: Attagene CIS-FACTORIAL HepG2 Assay for human Signal Transducer and Activator of Transcription 3 (STAT3) (AID 2282963); conditions: HepG2, Attagene cis-factorial STAT3 reporter transcription; actives raise or lower the signal
Sequence of Signal transducer and activator of transcription 3 (Homo sapiens) (P40763 whole entry, looked up): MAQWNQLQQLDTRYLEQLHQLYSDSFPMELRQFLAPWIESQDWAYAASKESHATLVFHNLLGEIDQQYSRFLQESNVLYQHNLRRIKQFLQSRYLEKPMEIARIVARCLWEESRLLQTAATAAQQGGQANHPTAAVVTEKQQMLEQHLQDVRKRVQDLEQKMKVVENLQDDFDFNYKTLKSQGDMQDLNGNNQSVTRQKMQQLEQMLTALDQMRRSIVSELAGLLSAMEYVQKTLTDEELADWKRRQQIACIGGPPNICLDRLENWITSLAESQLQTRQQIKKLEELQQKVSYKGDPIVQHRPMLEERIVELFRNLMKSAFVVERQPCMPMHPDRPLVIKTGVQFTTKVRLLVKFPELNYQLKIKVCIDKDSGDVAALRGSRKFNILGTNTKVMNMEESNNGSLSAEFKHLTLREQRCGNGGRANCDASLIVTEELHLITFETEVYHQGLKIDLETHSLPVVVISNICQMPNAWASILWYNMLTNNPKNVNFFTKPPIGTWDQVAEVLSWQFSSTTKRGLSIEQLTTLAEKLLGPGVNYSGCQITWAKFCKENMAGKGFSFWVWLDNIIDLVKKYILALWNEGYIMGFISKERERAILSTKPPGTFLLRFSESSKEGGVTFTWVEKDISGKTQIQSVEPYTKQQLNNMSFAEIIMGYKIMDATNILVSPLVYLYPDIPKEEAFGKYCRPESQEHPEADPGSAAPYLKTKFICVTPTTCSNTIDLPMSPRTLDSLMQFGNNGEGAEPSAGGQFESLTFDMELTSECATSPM
Outline: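 Readout is reporter transcript quantified by RT-PCR and capillary electrophoresis, with 6-FAM primer extension and HpaI digestion. Total RNA is taken 24 h after dosing transiently transfected HepG2 carrying cis-regulated reporter units. Bidirectional fit against DMSO.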

[4] = ATG_TA_CIS: Attagene CIS-FACTORIAL HepG2 Assay for human TA Basal Promoter (AID 2282964); conditions: HepG2 Attagene CIS-factorial TA basal promoter reporter; actives raise or lower the signal
Outline: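 Fluorescence from labelled RT-PCR reporter fragments, separated by capillary electrophoresis, gives the signal. Cells: HepG2 transiently carrying multiple reporter units, 24 h chemical dosing. Gain or loss relative to DMSO.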

[5] = ATG_TCF_b_cat_CIS: Attagene CIS-FACTORIAL HepG2 Assay for human T-Cell-Factor with beta-catenin (TCF/b-cat) (AID 2282965); conditions: HepG2 TCF/beta-catenin cis-reporter transcription, actives raise or lower the signal
Outline: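 Endogenous transcription factor activity is captured through cis-promoter reporter constructs transiently introduced into human HepG2 liver cells. Induced reporter mRNA is measured after 24 h and fitted bidirectionally relative to DMSO.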

[6] = ATG_TAL_CIS: Attagene CIS-FACTORIAL HepG2 Assay for human TAL Basal Promoter (AID 2282966); conditions: HepG2 Attagene cis-factorial TAL promoter reporter; actives raise or lower the signal;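 further: background control endpoint measuring basal TAL promoter reporter mRNA not a specific factor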
Outline: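 Background-control endpoint: basal TAL promoter reporter transcripts in transiently transfected HepG2, measured 24 h after dosing. Read-out by RT-PCR with fluorescent primer extension and capillary electrophoresis; gain or loss of signal fitted relative to DMSO.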

[7] = ATG_TGFb_CIS: Attagene CIS-FACTORIAL HepG2 Assay for human Transforming Growth Factor (TGF) (AID 2282967); conditions: HepG2 Attagene CIS TGFb reporter, mRNA transcription; actives raise or lower the signal
Outline: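 Bidirectional fitting relative to DMSO gave the endpoint. Underlying data: reporter mRNA from HepG2 cells carrying transiently transfected cis-regulated reporter constructs, harvested 24 h after dosing and analyzed by RT-PCR and capillary electrophoresis.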

[8] = ATG_VDRE_CIS: Attagene CIS-FACTORIAL HepG2 Assay for human Vitamin D Receptor Element (VDRE) (AID 2282968); conditions: HepG2 VDRE cis-reporter transcription, actives raise or lower the signal
Outline: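 Readout is VDRE-driven reporter mRNA reflecting endogenous factor activity in human HepG2 cells, sampled 24 h post-dose. Quantification used labelled RT-PCR products separated by capillary electrophoresis; bidirectional analysis relative to DMSO.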

[9] = target: Nuclear receptor subfamily 1 group I member 3 (Homo sapiens) (UniProt Q14994); assay: ATG_CAR_TRANS: Attagene TRANS-FACTORIAL HepG2 Assay for human Constitutive Androstane Receptor (CAR) (AID 2282969; active means hit-call score of the fitted dose curve at least 0.9, where 1 is the maximum;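 further: activators raise reporter mRNA above DMSO so AC50 marks induction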); conditions: HepG2 Attagene TRANS-FACTORIAL CAR reporter
Sequence of Nuclear receptor subfamily 1 group I member 3 (Homo sapiens) (Q14994 whole entry, looked up, the tested form may be a part): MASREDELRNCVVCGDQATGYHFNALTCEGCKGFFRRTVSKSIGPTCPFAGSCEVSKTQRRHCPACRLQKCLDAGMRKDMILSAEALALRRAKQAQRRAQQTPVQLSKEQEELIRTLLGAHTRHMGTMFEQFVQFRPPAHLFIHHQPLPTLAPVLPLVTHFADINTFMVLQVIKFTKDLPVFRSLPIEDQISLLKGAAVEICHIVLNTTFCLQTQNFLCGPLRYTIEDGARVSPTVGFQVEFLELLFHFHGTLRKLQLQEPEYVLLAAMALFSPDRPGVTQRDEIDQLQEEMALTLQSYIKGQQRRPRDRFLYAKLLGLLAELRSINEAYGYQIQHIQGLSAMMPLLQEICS
Outline: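 Signal is reporter mRNA induction relative to DMSO, measured 24 h after dosing by RT-PCR with fluorescent primer extension and capillary electrophoresis. Human HepG2 liver cells carried transiently transfected chimeric NR-Gal4/GAL4-UAS reporter constructs.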

[10] = target: Estrogen receptor (Homo sapiens) (UniProt P03372); assay: ATG_ERa_TRANS: Attagene TRANS-FACTORIAL HepG2 Assay for human Estrogen Receptor alpha (ERa) (AID 2282970; active means hit-call score of the fitted dose curve at least 0.9, where 1 is the maximum); conditions: HepG2 Attagene TRANS ERa GAL4 reporter, mRNA
Sequence of Estrogen receptor (Homo sapiens) (P03372 whole entry, looked up, the tested form may be a part): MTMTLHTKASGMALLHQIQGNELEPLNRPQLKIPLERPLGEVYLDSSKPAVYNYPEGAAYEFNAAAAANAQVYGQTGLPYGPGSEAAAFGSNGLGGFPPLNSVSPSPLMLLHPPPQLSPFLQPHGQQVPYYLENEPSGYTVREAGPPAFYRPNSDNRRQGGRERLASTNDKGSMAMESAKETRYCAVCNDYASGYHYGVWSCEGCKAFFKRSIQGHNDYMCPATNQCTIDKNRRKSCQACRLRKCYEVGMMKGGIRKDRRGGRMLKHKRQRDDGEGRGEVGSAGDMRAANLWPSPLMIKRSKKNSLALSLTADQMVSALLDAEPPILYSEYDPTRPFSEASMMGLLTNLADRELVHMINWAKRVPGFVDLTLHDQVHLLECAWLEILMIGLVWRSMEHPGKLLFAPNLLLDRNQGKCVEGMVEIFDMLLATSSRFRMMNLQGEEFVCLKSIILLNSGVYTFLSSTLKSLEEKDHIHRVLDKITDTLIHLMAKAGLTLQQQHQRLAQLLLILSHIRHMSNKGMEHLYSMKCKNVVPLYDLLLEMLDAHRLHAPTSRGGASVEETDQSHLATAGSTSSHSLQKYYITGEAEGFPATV
Outline: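 Reporter transcripts were measured 24 h after dosing by RT-PCR with fluorescent primer extension and capillary electrophoresis. The system is transiently transfected HepG2 expressing exogenous NR-Gal4 chimeras driving GAL4-UAS reporters; DMSO is the baseline.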

Measured: AC50

Clc1cccc(Cl)c1Cl
not listed: [9] | [10]
inactive: all other assays above

N#Cc1ccc(Cl)cc1
not listed: [9] | [10]
inactive: all other assays above

CCOC(=O)C(SP(=S)(OC)OC)c1ccccc1 (centres undefined)
not listed: [10]
inactive: all other assays above

COC(=O)Nc1cccc(OC(=O)Nc2cccc(C)c2)c1
not listed: [8] | [9] | [10]
inactive: all other assays above

Cc1cccc(OP(=O)(Oc2cccc(C)c2)Oc2cccc(C)c2)c1
active: [8] 4.85 µM
not listed: [10]
inactive: all other assays above

O=CCCl
active: [2] 26.6 µM | [4] 182 µM | [8] 32.3 µM
not listed: [9] | [10]
inactive: all other assays above

CC(F)(F)CC(F)(F)F
not listed: [10]
inactive: all other assays above

COc1ccc(N)cc1
not listed: [8] | [9] | [10]
inactive: all other assays above

CC1CC(=O)O1 (centres undefined)
not listed: [9] | [10]
inactive: all other assays above

CCC[CH2][Sn]([CH2]CCC)([CH2]CCC)[CH2]CCC
active: [1] 9.76 µM | [2] 2.82 µM | [3] 11.1 µM | [4] 17.1 µM | [5] 15.3 µM | [8] 4.44 µM
inactive: [6] | [7]

CC1(C)[C@H](C(=O)O[C@H](C#N)c2cccc(Oc3ccccc3)c2)[C@@H]1/C=C(\Cl)C(F)(F)F
active: [8] 0.502 µM
inactive: [1] | [2] | [3] | [4] | [5] | [6] | [7] | [8] | [9]

CCCCN(CCCCO)N=O
active: [10] 8.41 µM
inactive: all other assays above

Brc1ccc(Oc2c(Br)cc(Br)cc2Br)c(Br)c1
not listed: [9] | [10]
inactive: all other assays above

CC(C)(C)c1ccccc1O
active: [2] 163 µM | [8] 129 µM
not listed: [10]
inactive: all other assays above

CCC[N+](CCC)(CCC)CCC
inactive: [1] | [2] | [3] | [4] | [5] | [6]

O=[N+]([O-])c1ccc(Cl)c([N+](=O)[O-])c1
active: [3] 5.93 µM | [7] 3.71 µM
not listed: [9] | [10]
inactive: all other assays above

Nc1ccc(N)cc1
active: [5] 27.7 µM | [7] 23.8 µM
inactive: [1] | [2] | [3] | [4] | [5] | [6] | [7] | [8] | [9]

Brc1c(Br)c(Br)c(Oc2c(Br)c(Br)c(Br)c(Br)c2Br)c(Br)c1Br
not listed: [10]
inactive: all other assays above

O=C(O)CC(O)(CC(=O)O)C(=O)O
not listed: [9] | [10]
inactive: all other assays above

O=C1C[C@@H]2OCC=C3CN4CC[C@]56c7ccccc7N1[C@H]5[C@H]2[C@H]3C[C@H]46
not listed: [8] | [9] | [10]
inactive: all other assays above

Cc1cccc(C)c1NC(=O)CN1CCCC1=O
not listed: [8] | [9] | [10]
inactive: all other assays above

CN(C)[C@@H]1C(=O)C(C(N)=O)=C(O)[C@@]2(O)C(=O)C3=C(O)c4c(O)ccc(Cl)c4[C@@](C)(O)[C@H]3C[C@@H]12
not listed: [9] | [10]
inactive: all other assays above

OC[P+](CO)(CO)CO
not listed: [9] | [10]
inactive: all other assays above

Cc1cc(Cl)ccc1O
not listed: [10]
inactive: all other assays above

Oc1cc(Cl)c(Cl)cc1Cl
inactive: [3] | [4] | [5] | [6] | [7]
active: [1] 58.2 µM | [2] 136 µM

C[C@H]1C(=O)O[C@@H]2CCN3CC=C(COC(=O)[C@](C)(O)[C@]1(C)O)[C@H]23
not listed: [9] | [10]
inactive: all other assays above

CN(N=O)C(N)=O
not listed: [9] | [10]
inactive: all other assays above

CC(C)(C#N)N=NC(C)(C)C#N
not listed: [10]
inactive: all other assays above

BrCCCCBr
not listed: [8] | [9] | [10]
inactive: all other assays above

Cc1cc(Cl)ccc1OCCCC(=O)O
not listed: [10]
inactive: all other assays above

C[C@]12CC[C@@H](O)C[C@@H]1CC[C@@H]1[C@@H]2CC[C@]2(C)C(=O)CC[C@@H]12
not listed: [9] | [10]
inactive: all other assays above

N#Cc1ccccc1Cl
not listed: [9] | [10]
inactive: all other assays above

C[C@@H]1O[C@@H](O[C@H]2C[C@@H](O)[C@]3(CO)[C@H]4[C@H](O)C[C@]5(C)[C@@H](C6=CC(=O)OC6)CC[C@]5(O)[C@@H]4CC[C@]3(O)C2)[C@H](O)[C@H](O)[C@H]1O
active: [1] 0.0716 µM | [2] 0.0716 µM | [5] 2.31 µM | [6] 0.165 µM
not listed: [10]
inactive: all other assays above

O=C(O)C1(c2ccc3c(c2)OC[C@H](Cc2ccc(-c4ccccc4)cc2)[C@H]3O)CCCC1
active: [2] 5.92 µM
not listed: [10]
inactive: all other assays above

CCCCOP(=O)(CCCC)OCCCC
active: [8] 17.7 µM
not listed: [10]
inactive: all other assays above

Cc1cc(Cl)ccc1OC(C)C(=O)O (centres undefined)
not listed: [8] | [9] | [10]
inactive: all other assays above

OCCN(CCO)CCO
not listed: [8] | [9] | [10]
inactive: all other assays above

COCCl
not listed: [9] | [10]
inactive: all other assays above

C[CH2][Hg][S]c1ccccc1C(=O)O
inactive: [3] | [4] | [7] | [9]
active: [1] 1.51 µM | [2] 2.66 µM | [5] 6.54 µM | [6] 1.87 µM | [8] 3 µM

Clc1ccc(C(Cl)(Cl)Cl)cn1
not listed: [9]
inactive: all other assays above

O=C(O)c1cc(I)cc(I)c1I
not listed: [9]
inactive: all other assays above

O=C1c2ccccc2C(=O)C1C(=O)C(c1ccccc1)c1ccc(Cl)cc1 (centres undefined)
inactive: [4] | [10]
active: [1] 7.69 µM | [2] 9.14 µM | [3] 167 µM | [5] 12.2 µM | [6] 161 µM | [7] 8.18 µM | [8] 2.93 µM

O=C(O)COc1ccc(Cl)cc1
inactive: all assays above

CC(C)=CC1C(C(=O)OCc2cccc(Oc3ccccc3)c2)C1(C)C (centres undefined)
active: [10] 12.8 µM
inactive: all other assays above

CN(C)c1ccc(N=O)cc1
inactive: all assays above

O=[N+]([O-])c1cc([As](=O)(O)O)ccc1O
not listed: [9]
inactive: all other assays above

CCC[CH2][Sn]([Cl])([Cl])[CH2]CCC
inactive: [3] | [4] | [6] | [7]
active: [1] 0.966 µM | [2] 0.811 µM | [5] 1.82 µM | [8] 1.24 µM | [10] 1.86 µM

CCOP(=S)(OCC)OP(=S)(OCC)OCC
not listed: [8] | [10]
inactive: all other assays above
